An excerpt weighted towards active compounds, which were near 12% of everything screened.
HCV inh – blocks hepatitis C virus; Huh7.5.1 HCVcc-Cre infection, luciferase reporter, 44 h; Potency, µM (titrated, usually from 41.8 µM), inactives show top-dose activity change, negative = inhibition, most hits filed as inhibitors; hit rate 3.4% among 340,000; further: on the % scale 0 is the no-effect control and ±100 the full control effect
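A cell-based infection assay in which seeded cells (1,000 per well) receive test compound after 4 h, are inoculated with HCVcc-Cre at approximately 0.5 moi, and are incubated 44 h before luminescence detection.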
SARS PLpro yeast – blocks SARS-CoV papain-like protease in a yeast assay | S. cerevisiae expressing SARS-CoV PLpro, growth rescue | Potency, µM (top dose mostly 32.9 µM), inactives show top-dose activity, positive = growth rescue, usual class: activators | hit rate 0.19% among 330,000 | AID 485353; calls by dose curve; further: 0% is about no effect; nearly all actives have a fitted effect of over 55% in size
NS1 inh – influenza NS1 inhibition; Potency, µM (titrated, usually from 46.1 µM), inactives show top-dose activity, positive = more growth; hit rate 0.4% among 270,000; AID 2326; calls by dose curve; further: actives are rising curves; nearly all actives have a fitted effect of over 50% in size
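In this qHTS, NS1 from influenza A is expressed in budding yeast, where it slows growth. Cells are switched from glucose to 2% galactose medium (pH 6.0, -URA), treated with compound, and growth recovery is read at OD600.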
Pf growth 96h – P. falciparum growth inhibition at 96 hours | P. falciparum luciferase reporter growth, 96 h | Potency, µM (top dose mostly 28.7 µM), for inactives: at the highest dose activity change, negative = inhibition, most hits filed as inhibitors | hit rate 6.9% among 320,000; further: on the % scale 0 is the no-effect control and ±100 the full control effect
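Readout is luminescence from an integrated firefly luciferase in P. falciparum. Red cells, 2% hematocrit and 0.05% parasitemia final, were cultured with compound through two parasite generations (96 hours) at 37 C, 5% CO2.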
Pf growth 48h – inhibits P. falciparum growth in the first generation, 48 h | P. falciparum luciferase growth in erythrocytes, 48 h | Potency, µM (doses to about 28.7 µM), for the others: at the top dose activity change, negative = inhibition, hits mostly inhibitors | hit rate 5.9% among 310,000; further: on the % scale 0 is the no-effect control and ±100 the full control effect
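In quantitative HTS format, infected erythrocytes bearing luciferase-reporter parasites were treated for a single generation at 37 C. Luminescence after adding detection reagent served as the growth measure.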
AMA1-RON2 inh – AMA1-RON2 (P. falciparum) interaction inhibition; AlphaScreen AMA1-biotinylated RON2 peptide binding; Potency, µM (series often up to 58.2 µM), for the others: at the highest dose activity change, negative = inhibition, most hits filed as inhibitors; hit rate 0.2% among 360,000;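 further: 0% = vehicle wells and -100% = peptide control; nearly all actives have a fitted effect of over 45% in size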
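AMA1 (3D7) with his tag at 25 nM final met compounds first, then biotinylated RON2 peptide at 25 nM; detection used donor plus acceptor beads, 10 µg/mL apiece, read by AlphaScreen after 30 min at room temperature.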
Active calls of the source: *; ? = inconclusive; nt = no result shown; [ ] = remark or other dose. Unless noted, the call rests on the fitted dose curve; in most records, active means well fitted curve in the direction sought with a large enough effect; inconclusive means small, poorly fitted or top-dose-only effect, or another doubt; inactive means no such curve, though single readings can be large; an effect the other way counts as inactive or inconclusive. Potency means the concentration at half of the fitted maximal effect.

SMILES | HCV inh | SARS PLpro yeast | NS1 inh | Pf growth 96h | Pf growth 48h | AMA1-RON2 inh
O=C(/C=C\c1ccccc1)Oc1cccc2cccnc12 | ? | -1.7% | nt | 5.86µM* | ? | 126.1%
O=C(CCS(=O)(=O)c1ccc(Cl)cc1)Nc1ccc(F)cc1 | 14.0% | -1.6% | -4.3% | 10.4µM* | -2.9% | 5.8%
COc1ccc(OCCCCn2c(CO)nc3ccccc32)cc1 | -20.4% | -1.8% | -3.9% | ? | -3.2% | 0.4%
CN(C(=O)COC(=O)CCc1c[nH]c2ccccc12)c1ccccc1 | 18.3% | 0.7% | nt | -1.2% | ? | -2.1%
Cc1nc(N2CCc3ccccc3C2)[nH]c(=O)c1Cc1ccccc1 | -1.2% | -1.4% | 4.7% | ? | 0.0% | -1.7%
CCN1CCN(CC(=O)n2c3c(c4ccccc42)CC(C)CC3)CC1 (stereo not given) | 3.16µM* | -6.8% | -35.0% | nt | ? | -19.6%
COc1ccc(CN2CCNC(=O)C2CC(=O)N(C)CCC2CCOCC2)cc1OC (stereo not given) | 16.0% | -7.6% | 11.0% | ? | 7.9% | 1.9%
COc1ccc2cnn(CCOc3cc(C)ccc3C(C)C)c(=O)c2c1OC | ? | 14.5% | -17.8% | 10.4µM* | ? | -5.6%
CCCCOc1ccc(C(=O)Nc2ccncc2)cc1 | 8.91µM* | -21.3% | -33.0% | -11.1% | ? | 6.3%
Cn1c(=O)[nH]c(=O)c2c1nc(N1CCCCCC1)n2CCCSc1nc2ccccc2o1 | 7.3% | 0.3% | -77.3% | 19.1% | 11.7µM* | -8.8%
Cc1ccc(S(=O)(=O)c2nnn3c2nc(NC2CCN(Cc4ccccc4)CC2)c2ccccc23)cc1C | ? | -3.1% | 14.4% | ? | 2.94µM* | -6.5%
CCC1(CC)NC(=O)N(CC(=O)N2CCN(c3ccccc3F)CC2)C1=O | 7.0% | 0.9% | nt | 1.0% | 5.8% | 1.0%
Cc1cccc(OCc2n(CC(=O)OC3CC(C)CCC3C(C)C)c3ccccc3[n+]2C)c1 (stereo not given) | 0.9% | -0.9% | 1.9% | 2.2% | 2.33µM* | -18.7%
NC(=S)NNc1ccnc2cc(Cl)ccc12 | -29.8% | -4.0% | nt | ? | 2.94µM* | -3.7%
C#CCOCCOCCOCCNc1nc(N2CCN(C(=O)CCCCCCCCCCNC(=O)[C@H]([C@@H](C)CC)n3cc(CCCCN=C(N)N)nn3)CC2)nc(N2CCN(C(=O)CCCCCCCCCCNC(=O)[C@H](CCCCN)n3cc(C[C@@H](C)CC)nn3)CC2)n1 | ? | 0.2% | nt | 5.22µM* | 9.28µM* | nt
CNc1nc(-c2ccc3c(c2)CCN3C(=O)c2ccccc2F)cs1 | 11.2µM* | -2.9% | 7.6% | 43.4% | ? | -12.5%
IC(I)I | nt | nt | nt | -10.1% | -7.8% | nt
O=C(NS(=O)(=O)c1ccc(NC(=O)C2CCCO2)cc1)c1ccccc1 (stereo not given) | 2.7% | -6.6% | -3.7% | ? | 3.1% | -4.0%
CCc1cc(C(=O)N2CCCC(C(=O)c3cccc4ccccc34)C2)n(C)n1 (stereo not given) | 10µM* | -0.3% | -2.3% | ? | 2.5% | -11.7%
Cc1cccc(NC(=O)Nc2ccccc2[N+](=O)[O-])n1 | 10.6% | -2.2% | -8.7% | -7.0% | 50.1% | -5.5%
CC(C)(C)NC(=O)C(c1cccs1)N(CC1CCCO1)C(=O)c1ccc(-c2ccccc2)[nH]1 (stereo not given) | ? | 6.9% | 11.1% | 478.0% | 13.1µM* | ?
O=C(O)[C@@H]1[C@@H]2C[C@@H]2CN1c1ncccc1[N+](=O)[O-] | 12.8% | 0.9% | -3.5% | 33.1% | 9.9% | 7.3%
CCCCn1c(SCC(=O)N2CCN(c3ccccc3)CC2)nc2ccsc2c1=O | nt | -13.1% | -35.2% | 4.9% | ? | -2.8%
NC(=O)c1nn(CC(=O)Nc2ccc3c(c2)OCO3)cc1[N+](=O)[O-] | 3.3% | -0.9% | nt | ? | -8.8% | 5.0%
C[C@@]12C(=O)N(c3cccc(Cl)c3)C(=O)N1[C@H](c1ccc(Cl)cc1)[C@@H]1C(=O)N(C3CCCCC3)C(=O)[C@@H]12 | -20.6% | -1.1% | nt | ? | ? | 18.1%
SMILES | HCV inh | SARS PLpro yeast | NS1 inh | Pf growth 96h | Pf growth 48h | AMA1-RON2 inh
N#C/C(=C\C=C\c1ccccc1)C(=O)NCc1ccco1 | 7.0% | -1.5% | -1.7% | 14.7µM* | ? | 4.9%
CO[C@@H](NC(N)=O)C(=O)O | nt | nt | 5.1% | nt | nt | nt
O=C(Nc1ccc(N2CCCCC2)c(Cl)c1)c1ncn[nH]1 | -21.1% | -26.5% | -8.8% | -5.3%[5.75 µM] | 0.465µM* | 13.8%
O=C(COc1ccc(S(=O)(=O)N2CCCC2)cc1Cl)NC1CCCC1 | -5.6% | 8.2% | -21.2% | nt | 9.28µM* | -4.9%
CCOc1ccc(S(=O)(=O)NCc2ccc(OC)cc2)c2cccnc12 | -3.2% | -4.5% | -1.4% | -6.1% | 9.0% | -9.9%
CCCCNc1c(-c2cccc(SC3CCCCC3)c2)nc2ccc(Cl)cn12 | -4.1% | -6.5% | nt | ? | 10.4µM* | 11.0%
CCCOc1ccc(C(F)(F)F)cc1NC(=O)c1cc(C)on1 | -9.7% | -9.1% | nt | 32.5% | 45.0% | 8.9%
CCOC(=O)Nc1nn(-c2ccc(C)cc2)c(=O)c(C#N)c1C | -1.1% | 0.5% | nt | -14.6% | 21.1% | 10.2%
Cc1nc2ccc(NC(=S)N3CCN(c4ccccn4)CC3)cc2nc1C | -1.1% | -13.5% | -9.3% | ? | 1.1% | -8.0%
O=C(/C=C/c1ccc([N+](=O)[O-])cc1)NCCN1C(=O)S/C(=C\c2ccc(F)cc2)C1=O | -24.9% | 0.4% | -0.4% | -1.2% | 6.5% | -5.2%
COc1ccccc1Nc1ccc(NS(=O)(=O)c2ccc(C(C)=O)cc2)cc1 | -22.6% | -3.8% | -5.4% | ? | ? | -18.5%
COc1cccc(CN(C)C(=O)Cc2c[nH]c3ccccc23)c1 | -5.8% | -2.9% | 8.1% | -0.2% | 1.2% | 5.4%
Cc1cc(C)c2c(n1)nn1c(NCCCN(C)C)cc(C)nc21 | 22.4µM* | -2.0% | -5.0% | ? | -4.7% | 8.4%
NC(=O)CSc1nnc(CSc2ncccn2)n1-c1ccccc1 | 15.4% | -1.0% | nt | 13.1µM* | 7.8% | -4.8%
CC(=O)c1c(C)[nH]c(C(=O)Nc2ccc(C)c(S(=O)(=O)N(C)C)c2)c1C | ? | -1.6% | nt | -6.6% | 233.2% | -0.9%
CC(=O)Nc1ccc(S(=O)(=O)N2CCN(S(=O)(=O)c3ccccc3)CC2)cc1 | 19.9% | -14.6% | -9.6% | ? | ? | 4.1%
COc1ccc(CNCc2cc3c(C(C)(C)C)nn(-c4ccccc4)c3[nH]c2=O)cc1 | -1.3% | 1.3% | -9.1% | nt | 0.828µM* | 67.7%
CCCCCCCC(=O)N/N=C/c1ccc([N+](=O)[O-])o1 | ? | -48.5% | -30.3% | ? | ? | -9.5%
C=CCn1c(NC(=O)c2ccco2)nc2ccccc21 | -19.3% | 2.5% | -39.2% | 11.4% | 11.7µM* | 77.2%
COc1ccc(Br)cc1/C=N/N1CCN(Cc2ccccc2Cl)CC1 | ? | 0.3% | -1.8% | 16.5% | 0.0% | 8.91µM*
CCOC(=O)[C@@H]1[C@H]2COc3ccccc3[C@H]2N2C(=O)N(c3ccc(C(F)(F)F)cc3)C(=O)[C@]12C | -20.8% | -23.2% | -109.0% | 5.22µM* | 10.4µM* | -7.3%
COc1ccc(NC(=O)Cn2nnc(C(=O)Nc3ccc(F)c(Cl)c3)c2N)cc1 | 11.9% | -0.2% | -14.3% | 122.4% | -1.3% | 0.0%

Screening data (PubChem)
